# PHOSPHO1 block = PubChem AID 1565. Phosphoethanolamine/phosphocholine phosphatase (Homo sapiens), Q8TCT1. 290,000 compounds, 1.1% hits. recombinant PHOSPHO1, absorbance phosphatase assay. inhibition, % at 13.3 µM; in the data active = inhibition above about 60%
# Target sequence (Q8TCT1 whole entry, looked up): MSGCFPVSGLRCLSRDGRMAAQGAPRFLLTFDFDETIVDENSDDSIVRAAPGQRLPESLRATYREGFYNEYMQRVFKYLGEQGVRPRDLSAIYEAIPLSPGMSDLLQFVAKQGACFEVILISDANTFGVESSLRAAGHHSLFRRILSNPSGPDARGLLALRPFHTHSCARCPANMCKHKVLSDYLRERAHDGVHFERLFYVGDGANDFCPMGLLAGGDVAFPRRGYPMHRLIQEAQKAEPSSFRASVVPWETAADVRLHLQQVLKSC
# aDG glyco act = activators of alpha-DG glycosylation, primary screen, uHTS, Pro5-aDG cells, AlphaScreen; alpha-DG glycosylation AlphaScreen (IIH6); 0% Pro5, 100% B10-LARGE cell signal; activation, % at 10 µM; 360,000 compounds, 0.22% hits; AID 624168, 2012;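 active = activation of at least 8% versus controls, or a plate z-score of at least 8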;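 also: Pro5 are CHO cells carrying HIG-tagged alpha-DG that lacks glycosylation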
# rCAG binder = binders of r(CAG) RNA repeats, primary screen, biochemical, fluorescence | r(CAG) RNA repeat, TO-PRO-1 dye displacement fluorescence | 370,000 compounds, 1.3% hits | AID 651821, 2012 | inhibition, % at 3 µM;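 active = inhibition above the plate cutoff, the mean of all test compounds on that plate plus 3 SD, cut at about 35% in these data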;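 also: higher means more dye released from RNA so lower well fluorescence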
# ALR inh = inhibitors of human ALR sulfhydryl oxidase, primary screen, biochemical, H2O2 detection, HRP-luminol luminescence, single point; FAD-linked sulfhydryl oxidase ALR (Homo sapiens), P55789; purified ALR, DTT oxidation; inhibition, % (test concentration not listed); 290,000 compounds, 3.8% hits;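 active = mean replicate inhibition above about 79%, with every replicate also reaching it, limit read from the data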
# APOBEC3A inh = APOBEC3A ssDNA deaminase inhibitors, primary screen, selectivity assay for APOBEC3G inhibitor project, biochemical, FAM/TAMRA oligo cleavage fluorescence; DNA dC->dU-editing enzyme APOBEC-3A (Homo sapiens), P31941; recombinant A3A, FAM/TAMRA ssDNA deamination fluorescence; inhibition, % at 20 µM; 330,000 compounds, 0.41% hits;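 active = at least 40% inhibition at 20 µM here, with at most 30% in a related deaminase screen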
# Target sequence (P31941 whole entry, looked up): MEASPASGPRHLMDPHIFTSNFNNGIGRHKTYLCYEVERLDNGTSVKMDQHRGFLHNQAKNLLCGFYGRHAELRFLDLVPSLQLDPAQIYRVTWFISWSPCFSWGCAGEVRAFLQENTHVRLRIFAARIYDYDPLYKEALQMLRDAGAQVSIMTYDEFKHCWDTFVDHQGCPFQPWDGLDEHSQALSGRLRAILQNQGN
# APOBEC3G inh = APOBEC3G DNA deaminase inhibitors, primary screen, biochemical, fluorescence, single-stranded DNA substrate, uHTS. inhibition, % at 20 µM. DNA dC->dU-editing enzyme APOBEC-3G (Homo sapiens), Q9HC16. recombinant A3G, ssDNA deamination FAM/TAMRA fluorescence. 330,000 compounds, 0.28% hits. AID 493012, 2011;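 active = inhibition of at least 40% at 20 µM, with no more than 30% in the related APOBEC3A deaminase screen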
# A3A conf = APOBEC3A deaminase inhibitors, retest, confirmation, selectivity assay for APOBEC3G inhibitor project, biochemical, single concentration, fluorescence readout. shares compounds with APOBEC3A inh. recombinant A3A, ssDNA deaminase UDG fluorescence assay. inhibition, % at 20 µM. 1,400 compounds, 63% hits. AID 493151, 2011;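 active = inhibition reaching a set limit, 80% of the first screen's cutoff, at 20 µM in any replicate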
# UDG ctr A3A = E. coli UDG inhibitors, confirmation, counter-screen for APOBEC3A inhibitor project, biochemical, single concentration, fluorescence, FAM/TAMRA oligo | shares compounds with APOBEC3A inh | UDG counterscreen, FAM/TAMRA uracil oligo fluorescence | inhibition, % at 20 µM | 1,000 tested, under 10 active | AID 504714, 2011; call rule not given here
# A number is an active result; – = inactive; · = not tested or not shown. Sampled rows, rich in hits. Any-hit rate of the full collection: about 5.4%.
SMILES,PHOSPHO1 block,aDG glyco act,rCAG binder,ALR inh,APOBEC3A inh,APOBEC3G inh,A3A conf,UDG ctr A3A
Cc1ccc(CN2CCCCC(NC(=O)c3ccc4ccccc4c3)C2=O)cc1 (configuration not stated),·,·,–,·,·,·,·,·
COC(=O)c1[nH]c2ccc(C)cc2c1NC(=O)NC1CCCCC1,–,–,–,–,–,–,·,·
CN(Cc1ccccc1F)C(=O)Cn1c(-c2cncs2)nc2ccccc21,·,·,–,·,·,·,·,·
O=C(Cn1nnc2ccccc21)OCC(=O)c1ccc(Cl)c(Cl)c1,–,–,–,–,41,–,–,·
CC(C)CN(C(=O)COC(=O)c1cc2c(s1)CCC2)C1CCS(=O)(=O)C1 (configuration not stated),–,–,–,–,45,–,44,·
CC(=O)Nc1nnc(SCC(=O)NCCOc2ccccc2)s1,–,–,–,–,57,–,63,–
CCCCc1c(CCC)c(=N)c2ccccc2n1C,–,–,–,–,42,–,83,–
CCOC(=O)Cn1c2[n+](c3ccccc31)CC(O)CS2 (configuration not stated),–,–,–,–,69,–,86,–
COc1cccc(Cn2cc(COC(=O)NCCc3ccccc3)nn2)c1,·,·,–,·,·,·,·,·
CC(=O)Nc1ccc(NCCc2cccs2)cc1,·,–,–,·,·,·,·,·
CCOC(=O)CC1=C(C(=O)OCC)C(c2cccs2)C(C#N)=C(N)O1 (configuration not stated),–,–,–,–,–,–,·,·
CCOC(=O)N(C)[C@H]1C[C@H]2c3[nH]c4ccccc4c3CCN2C(=O)[C@H]1[C@H](C)O,·,·,–,·,·,·,·,·
CCOc1ccc(OCCCC(=O)N2CCN(S(=O)(=O)c3ccc(Cl)cc3)CC2)cc1,·,–,–,–,70,–,77,–
C[n+]1cccc(/C=N/NC(=O)CC23CC4CC(CC(C4)C2)C3)c1,–,–,–,–,45,–,67,–
COc1ccc(CN(CCN2CCOCC2)C(=O)c2cc(F)ccc2F)cc1OC,·,·,–,·,·,·,·,·
CCc1noc(C)c1C(=O)NNC(=O)c1cc(OC)c(OC)c(OC)c1,·,–,–,–,62,–,54,–
C=C(C)/C=C1/CN(Cc2ccc3c(c2)OCO3)C(=N)N1C(=O)OCc1ccccc1,·,·,–,·,·,·,·,·
Cc1cc(C(F)(F)F)c2c(C)nn(-c3ccccc3)c2n1,·,–,–,–,–,–,·,·
Cc1nccc(-c2cccc(NC(=O)Nc3ccc(Cl)cc3)c2)n1,–,–,–,–,–,–,·,·
N#CC(c1c(Cl)cccc1N1CCCCC1)N1CCCCC1 (configuration not stated),·,·,–,·,·,·,·,·
COC(=O)c1ccc(NC(=O)CSc2ccccn2)cc1,–,–,–,–,55,–,–,·
c1ccc2c(c1)nc(N1CCCCCC1)c1ccccc12,–,–,–,·,67,–,67,–
CN(C(=O)COC(=O)CSc1cc(Cl)ccc1Cl)c1c(N)n(Cc2ccccc2)c(=O)[nH]c1=O,·,–,–,·,41,–,–,·
CCN(CC(=O)Nc1c(F)cccc1F)C(=O)c1cccc(-n2cccc2)c1,·,–,–,–,75,–,55,–
CCOc1cc(/C=C/c2cccc[n+]2C)ccc1OCC(=O)Nc1ccc(C)cc1,–,–,–,–,87,–,74,–
SMILES,PHOSPHO1 block,aDG glyco act,rCAG binder,ALR inh,APOBEC3A inh,APOBEC3G inh,A3A conf,UDG ctr A3A
CCN1C(=NCc2cc(OC)c(OC)c(OC)c2)N[C@@H](c2ccccc2)[C@H](C(=O)OC)[C@H]1C,–,·,·,–,75,–,47,·
N#CCC(=O)N/N=C/c1cn(Cc2ccccc2C#N)c2ccccc12,–,–,–,–,56,–,72,–
O=C(c1cscn1)N1CCC(Oc2cccnc2)CC1,·,·,–,·,·,·,·,·
Cc1ccc(CNC(=O)CN(c2ccc(C(C)C)cc2)S(=O)(=O)c2c(C)noc2C)cc1,–,–,–,–,–,–,·,·
C=CCc1c(C)c(C#N)c2nc3ccccc3n2c1N1CCCCC1,–,–,–,–,–,–,·,·
Cn1nc([N+](=O)[O-])nc1S(C)(=O)=O,–,–,–,·,88,–,88,–
O=C(CSc1nnc(-c2ccncc2)n1-c1ccccc1)N1CCN(c2ccc(Cl)cc2)CC1,93,–,–,–,44,–,65,–
CC(C)Oc1ccc(OCCSc2nc3ccccc3n2CC(=O)O)cc1,–,–,–,–,70,–,–,·
C/C=C(\C)C(=O)Nc1cccc(C2=NOC3(C2)C[C@@H](C(N)=O)N(C(=O)c2ccccc2C(=O)c2ccccc2)C3)c1 (some centres not stated),–,–,–,–,–,–,·,·
CC(C)CN1CN2CCc3ccccc3C2CS1(=O)=O (configuration not stated),·,·,–,·,·,·,·,·
COC(=O)C1=C(C)N(Cc2ccccc2)C(=NCC(C)C)N[C@H]1c1cccc(C(F)(F)F)c1,·,–,·,–,48,–,75,–
CCN1C(=NCCOC)N[C@@H](c2ccccc2)[C@H](C(=O)OC)[C@H]1C,·,–,–,–,46,–,75,–
CCC1=[N+](C)c2cccc3cccc(c23)N1C,–,–,–,–,65,–,78,–
COc1ccc(Cn2nnnc2C(c2ccc(N(C)C)cc2)N2CCC(C)CC2)cc1 (configuration not stated),–,–,–,–,–,–,·,·
Cc1cccc(NS(=O)(=O)c2ccc(NS(=O)(=O)c3cccs3)cc2)c1,–,–,–,–,–,–,·,·
COC(=O)CSc1nnc(Cc2ccccc2)n1-c1ccc(C)cc1,–,–,–,–,–,–,·,·
CCc1ccccc1Nc1nc(N)nc(CSc2nnnn2C)n1,–,–,–,–,–,–,·,·
COc1ccc(CNC(=O)C2CCC(=O)N(C3CCCCCC3)C2)c(OC)c1 (configuration not stated),·,–,–,·,·,·,·,·

# Screens as filed in PubChem.
